Test results: PubChem BioAssay
Where “and” joins values, the source holds several entries; their conditions need not be identical. Equal entries are not always repeated. Calls of active or inactive are those of the source.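 The calls were made as follows, unless noted: active = compounds whose cell count with miR-34 switched on is under 0.7 times the count with it off; inactive = the rest.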

Legend:
[1] = BT084 cell growth, single and combined drugs, ICGC_MB145, cisplatin and BGB IC40 combos (AID 1671461); conditions: BT084 medulloblastoma cells, drug combinations, stronger effect = higher value;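 also: cells exposed to drugs for 96 hours; 0% = vehicle DMSO and 100% = high DMSO full killing control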
[2] = RCMB18 cell growth, single agent and combined, cisplatin and BGB IC40 combos (AID 1671462; in the data active = inhibition above about 80%;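 also: cells exposed to compound for four days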); conditions: RCMB18 medulloblastoma cells, stronger effect = higher value
[3] = CRL1545 cell growth, single agent and combined, cisplatin and BGB IC20 combos (AID 1671464; in the data active = inhibition above about 80%;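 also: cells exposed to compound for 96 hours before readout; 0% = vehicle DMSO and 100% = high DMSO killing control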); conditions: CRL1545 osteosarcoma cells, stronger effect = higher value
[4] = viability loss with induced miR-34 in A549 – imaging, A549 dox-inducible miR-34, nuclei and caspase counts, primary screen (AID 1347080); conditions: A549 miR-34 inducible, Hoechst nuclei count, 48 h
[5] = MELAS cybrid and Rieske KO viability enhancers – cell-based, MELAS cybrids, Rieske KO mouse fibroblasts, CellTiter-Glo, primary screen (AID 1508586;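 active = mean z-score across replicates of 1.96 or higher in either the MELAS or the Rieske mutant cell line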;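 also: z relative to plate mean and SD of compound and empty wells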); conditions: low glucose
[6] = galactose survival enhancers in mitochondrial complex I cybrids – cell-based, galactose medium, ATP luminescence, primary screen (AID 1645843;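 active = z-score of at least 1.8 in each of two replicates, scored against plate mean and spread of sample wells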;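 also: positive z means more ATP and so rescue of galactose-driven cybrid death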); conditions: complex I mutant cybrid cells, 72 h, stronger effect = higher value
[7] = P. berghei load reduction in hepatocytes – cell-based, HepG2, luciferase luminescence, HepG2 viability, primary screen (AID 624349; in the data active = parasite load remaining mostly below about 12%, no sharp cut-off; inactive = mostly above about 10%;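 also: 100% = mean of DMSO negative control wells on the same plate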); conditions: P. berghei liver stage in HepG2, luciferase luminescence, concentration not given here; parasite load remaining: stronger effect = lower value; viability: measured here: HepG2 viability without parasites
[8] = target: NAD(+) hydrolase SARM1 (Homo sapiens) (UniProt Q6SZW1); experiment: blocking NAD cleavage by SARM1 SAM-TIR – cell lysate, NAD-Glo luminescence (AID 1508614;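 active = compound whose remaining NAD level is above about 45 nM, limit read from the data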;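 also: higher remaining NAD means stronger inhibition of SARM1 NADase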); conditions: SAM-TIR HEK293T lysate NADase, at 1 µM, stronger effect = higher value
[9] = stronger effect = lower value, cell number ratio, induced over uninduced
[10] = measured here: relative caspase fold change +Dox/-Dox
[11] = measured here: total cells with miR-34 induction, stronger effect = lower value
[12] = measured here: total cells without miR-34 induction
[13] = MELAS cybrid survival, CellTiter-Glo 48 h, stronger effect = higher value
[14] = Rieske KO mouse fibroblast survival, CellTiter-Glo 72 h

Chain of NAD(+) hydrolase SARM1 (Homo sapiens) (Q6SZW1 whole entry, looked up): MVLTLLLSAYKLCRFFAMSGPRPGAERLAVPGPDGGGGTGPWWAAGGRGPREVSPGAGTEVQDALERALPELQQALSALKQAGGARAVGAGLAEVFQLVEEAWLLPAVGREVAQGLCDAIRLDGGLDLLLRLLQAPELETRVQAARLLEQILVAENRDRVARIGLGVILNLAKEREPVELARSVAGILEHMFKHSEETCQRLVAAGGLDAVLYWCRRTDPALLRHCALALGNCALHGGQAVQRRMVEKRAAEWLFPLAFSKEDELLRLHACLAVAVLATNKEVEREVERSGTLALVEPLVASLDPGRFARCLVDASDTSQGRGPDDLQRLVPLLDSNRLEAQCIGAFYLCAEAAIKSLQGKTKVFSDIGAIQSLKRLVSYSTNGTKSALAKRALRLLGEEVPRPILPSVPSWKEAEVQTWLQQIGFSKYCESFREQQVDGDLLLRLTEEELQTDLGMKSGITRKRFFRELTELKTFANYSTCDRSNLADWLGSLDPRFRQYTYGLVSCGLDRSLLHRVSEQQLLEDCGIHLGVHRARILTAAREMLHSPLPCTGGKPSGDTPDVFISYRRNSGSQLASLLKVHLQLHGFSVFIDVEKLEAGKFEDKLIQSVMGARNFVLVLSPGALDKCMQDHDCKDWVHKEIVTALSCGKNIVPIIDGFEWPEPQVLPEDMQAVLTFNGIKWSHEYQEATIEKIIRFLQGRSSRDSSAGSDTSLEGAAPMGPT

C[C@@]1(c2nc3c(C(N)=O)cccc3[nH]2)CCCN1
inhibition ([1]; cisplatin combination, at 5 µM): -105% and -12.9%
inhibition ([1]; measured here: BGB IC40 combination 0.05 uM, at 0.05 µM): -13.2% and 18.5%
inhibition ([1]; single agent, at 5 µM): 2.42% and -15%
inhibition ([2]; at 0.5 µM): -29.1% (inactive) and -18.3% (inactive)
inhibition ([2]; cisplatin combo, at 5 µM): -12.7% and -24.7%
inhibition ([2]; measured here: BGB IC40 combination, at 0.05 µM): 9.85% and -28.2%
inhibition ([2]; measured here: combination with cisplatin, at 0.5 µM): -32.2% and 3.58%
inhibition ([2]; single agent, at 5 µM): -6.99% and -21%
inhibition ([3]; at 0.5 µM): -24.4% (inactive) and -51.1% (inactive)
inhibition ([3]; measured here: with BGB IC20 combination, at 0.5 µM): -33.5% and -35.5%
inhibition ([3]; measured here: with cisplatin IC20 combination, at 0.5 µM): -21.8% and -61.5%
inhibition ([3]; single agent, at 0.05 µM): -21.6% and -35.7%
inhibition ([3]; single agent, at 5 µM): 11.5% and 14.2%

COc1cccc(-c2cccc(N)n2)c1F
fold change [4, 9]: 0.943 (inactive)
fold change [4, 10]: 0.993
cell count [4, 11]: 9590
cell count [4, 12]: 10200
z-score [5, 13]: 0.104 (inactive)
z-score [5, 14]: -0.26
z-score [6]: -0.59 (inactive)

O=C(NCCCc1ccccc1)NC1CCCCC1
fold change [4, 9]: 0.869 (inactive)
fold change [4, 10]: 0.557
cell count [4, 11]: 8240
cell count [4, 12]: 9480
z-score [5, 13]: -0.491 (inactive)
z-score [5, 14]: -0.675
z-score [6]: 0.35 (inactive)

CC(C)[N+]1(C)[C@@H]2CC[C@H]1CC(OC(=O)C(CO)c1ccccc1)C2 (some centres undefined)
parasite load remaining [7]: 74.8% (inactive)
viability [7]: 106%
fold change [4, 9]: 0.879 (inactive)
fold change [4, 10]: 1.21
cell count [4, 11]: 10100
cell count [4, 12]: 11500
z-score [5, 13]: -0.791 (inactive)
z-score [5, 14]: -0.158
remaining NAD [8]: 10 nM (inactive)
z-score [6]: 0.555 (inactive)

CC(C)C1=NOC(c2nc(-c3cccc4ccccc34)no2)C1 (centres undefined)
fold change [4, 9]: 0.862 (inactive)
fold change [4, 10]: 1.54
cell count [4, 11]: 7930
cell count [4, 12]: 9200
z-score [5, 13]: 0.244 (inactive)
z-score [5, 14]: 0.252
z-score [6]: 2 (inactive)

Cn1nc(C(C)(C)C)cc1NC(=O)Cn1cc(-c2ccccc2N)cn1
fold change [4, 9]: 0.913 (inactive)
fold change [4, 10]: 1.7
cell count [4, 11]: 8250
cell count [4, 12]: 9040
z-score [5, 13]: 0.154 (inactive)
z-score [5, 14]: -0.442
z-score [6]: -0.46 (inactive)

CCOc1nc2cccc(C(=O)OCc3oc(=O)oc3C)c2n1Cc1ccc(-c2ccccc2-c2noc(=O)[nH]2)cc1
fold change [4, 9]: 0.946 (inactive)
fold change [4, 10]: 0.471
cell count [4, 11]: 8160
cell count [4, 12]: 8630
z-score [5, 13]: 0.0175 (inactive)
z-score [5, 14]: -0.018
remaining NAD [8]: 10 nM (inactive)

CN(Cc1cnc2ccccc2n1)C(=O)Nc1n[nH]c(-c2ccco2)n1
fold change [4, 9]: 0.886 (inactive)
fold change [4, 10]: 0.927
cell count [4, 11]: 8010
cell count [4, 12]: 9030
z-score [5, 13]: -0.974
z-score [5, 14]: 3.4
z-score [6]: 0.175 (inactive)

COc1ccc(-c2oc3c(CC=C(C)C)c(OC4OC(CO)C(O)C(O)C4O)cc(O)c3c(=O)c2OC2OC(C)C(O)C(O)C2O)cc1 (centres undefined)
fold change [4, 9]: 0.929 (inactive) and 0.864 (inactive)
fold change [4, 10]: 1.15 and 1.26
cell count [4, 11]: 9660 and 9050
cell count [4, 12]: 10400 and 10500
z-score [5, 13]: -0.309 (inactive)
z-score [5, 14]: 0.107
z-score [6]: 0.865 (inactive)

CC(C)(O/N=C(\C(=O)N[C@@H]1C(=O)N2C(C(=O)[O-])=C(C[n+]3ccccc3)CS[C@H]12)c1csc(N)n1)C(=O)O
parasite load remaining [7]: 53.2% (inactive) and 19.3% (inactive)
viability [7]: 114% and 70%
fold change [4, 9]: 0.844 (inactive) and 0.909 (inactive)
fold change [4, 10]: 1.51 and 1.02
cell count [4, 11]: 8430 and 9490
cell count [4, 12]: 9990 and 10400
z-score [5, 13]: -0.0556 (inactive) and 0.494 (inactive)
z-score [5, 14]: -0.289 and -0.00761
remaining NAD [8]: 10 nM (inactive)
z-score [6]: 0.025 (inactive)

Cc1c(OCC(F)(F)F)ccnc1C[S@@](=O)c1nc2ccccc2[nH]1
fold change [4, 9]: 0.977 (inactive)
fold change [4, 10]: 1.03
cell count [4, 11]: 7200
cell count [4, 12]: 7370
z-score [5, 13]: -0.079 (inactive)
z-score [5, 14]: -0.121
remaining NAD [8]: 53 nM (active)

COc1ccc2c(c1)CCN(C(=O)Nc1n[nH]c(-c3ccccc3F)n1)C2
fold change [4, 9]: 0.904 (inactive)
fold change [4, 10]: 0.695
cell count [4, 11]: 7710
cell count [4, 12]: 8530
z-score [5, 13]: -0.521
z-score [5, 14]: 3.73
z-score [6]: 0.16 (inactive)

CO[C@@]1(NC(=O)C2SC(=C(C(N)=O)C(=O)O)S2)C(=O)N2C(C(=O)O)=C(CSc3nnnn3C)CS[C@@H]21 (some centres undefined)
parasite load remaining [7]: 165% (inactive) and 73.4% (inactive)
viability [7]: 107% and 73.9%
fold change [4, 9]: 0.873 (inactive)
fold change [4, 10]: 1.71
cell count [4, 11]: 8700
cell count [4, 12]: 9980
z-score [5, 13]: -0.492 (inactive)
z-score [5, 14]: -0.132
remaining NAD [8]: 10 nM (inactive)

Cc1nn(C)cc1-c1ccnc(NCC(C)Oc2cccnc2)n1 (centres undefined)
fold change [4, 9]: 0.898 (inactive)
fold change [4, 10]: 1.28
cell count [4, 11]: 8650
cell count [4, 12]: 9640
z-score [5, 13]: -0.961 (inactive)
z-score [5, 14]: 0.57
z-score [6]: -0.525 (inactive)

Cc1cnc(NCCCn2cccn2)nc1-c1cnn(C)c1
fold change [4, 9]: 0.862 (inactive)
fold change [4, 10]: 1.64
cell count [4, 11]: 9190
cell count [4, 12]: 10700
z-score [5, 13]: -0.223 (inactive)
z-score [5, 14]: -0.0144
z-score [6]: -0.51 (inactive)

Cc1ccc(-c2ncnc3scc(C)c23)c2cccnc12
fold change [4, 9]: 0.907 (inactive)
fold change [4, 10]: 1.31
cell count [4, 11]: 8040
cell count [4, 12]: 8860
z-score [5, 13]: -0.0169 (inactive)
z-score [5, 14]: -0.263
z-score [6]: -0.425 (inactive)

COc1cccc2ncn(Cc3nc4ccccc4o3)c(=O)c12
fold change [4, 9]: 0.951 (inactive)
fold change [4, 10]: 1.68
cell count [4, 11]: 8290
cell count [4, 12]: 8720
z-score [5, 13]: -0.0437 (inactive)
z-score [5, 14]: -0.268
z-score [6]: -0.545 (inactive)

CCOC(=O)O[C@]1(C(=O)COC(=O)CC)CC[C@H]2[C@@H]3CCC4=CC(=O)C=C[C@]4(C)[C@H]3[C@@H](O)C[C@@]21C
parasite load remaining [7]: 80.7% (inactive)
viability [7]: 80.3%
fold change [4, 9]: 0.839 (inactive)
fold change [4, 10]: 0.816
cell count [4, 11]: 5980
cell count [4, 12]: 7130
z-score [5, 13]: -0.565 (inactive)
z-score [5, 14]: 0.21
remaining NAD [8]: 10 nM (inactive)

O=c1c(-c2ccc(O)cc2)coc2cc(OC3OC(CO)C(O)C(O)C3O)ccc12 (centres undefined)
fold change [4, 9]: 1.06 (inactive)
fold change [4, 10]: 0.687
cell count [4, 11]: 5800
cell count [4, 12]: 5490
z-score [5, 13]: 0.694 (inactive)
z-score [5, 14]: -0.345
z-score [6]: 0.515 (inactive)
